Assay outcomes: PubChem, National Center for Advancing Translational Sciences (NCATS)
Tb PYK inh: qHTS of Trypanosoma Brucei Inhibitors. 0.12% of 410,000 active. TbPYK enzyme, Kinase-Glo Plus ATP luminescence, 45 min. pyruvate kinase (Trypanosoma brucei), Q57TT1. Potency, µM (top dose mostly 76.8 µM), hits mostly inhibitors. AID 624173, 2012; also: nearly all actives have a fitted effect of over 50% in size
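In this concentration-response screen, enzyme-free wells defined baseline while DMSO plates tracked drift. Each reaction combined TbPYK, substrate, compound and 130 uM ADP for 45 min at room temperature. Kinase-Glo Plus luminescence gave the signal.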
FBPA Giardia inh: qHTS Assay for Inhibitors of Fructose-1,6-bisphosphate Aldolase from Giardia Lamblia | A8B2U2 | purified Giardia FBPA | Potency, µM (series often up to 59.6 µM), actives largely listed as inhibitors | 0.71% of 290,000 active | AID 2451, 2010; also: nearly all actives have a fitted effect of over 55% in size
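40 nM FBPA preincubated 10 min at RT with compound (up to 57.5 uM final), then substrate plus GAPDH/TPI/NAD/arsenate coupling and diaphorase/resazurin added. Fluorescence read after 20 min at RT, 525/598 nm.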
RE007 growth inh: qHTS Assay for Inhibitors of the HIV-1 protein Vpr | S. pombe RE007 Vpr strain, BacTiter-Glo ATP luminescence, 24 h | Potency, µM (series often up to 92.2 µM), most hits filed as inhibitors | 0.21% of 360,000 active; active = well fitted falling curve with a large enough effect; inconclusive = small, poorly fitted or top-dose-only effect; inactive = no such curve, though single readings can be large or run the other way; also: nearly all actives have a fitted effect of over 50% in size
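Fission yeast strain RE007, carrying one chromosomally integrated HIV-1 vpr copy, was seeded at OD 0.01 in PMG+AL medium with 23 nL pinned compound. After 24 h at 30 °C and 99% humidity, viability was read by BacTiter-Glo luminescence.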
Shiga toxin inh: A qHTS for Small Molecule Inhibitors of Shiga Toxin. Vero cells, Shiga toxin protein synthesis inhibition reporter. inhibition, % at 38.7 µM. 9.2% of 290,000 active; in the data active = inhibition mostly above about 28%, no sharp cut-off; inactive = mostly below about 43%
LmPK inhibitor: qHTS Assay for Inhibitors of Leishmania Mexicana Pyruvate Kinase (LmPK); purified LmPK, Kinase-Glo ATP luminescence, 1 h; Potency, µM (series often up to 57.5 µM), usual class: inhibitors; 0.37% of 290,000 active
Target sequence (Q27686 whole entry, looked up): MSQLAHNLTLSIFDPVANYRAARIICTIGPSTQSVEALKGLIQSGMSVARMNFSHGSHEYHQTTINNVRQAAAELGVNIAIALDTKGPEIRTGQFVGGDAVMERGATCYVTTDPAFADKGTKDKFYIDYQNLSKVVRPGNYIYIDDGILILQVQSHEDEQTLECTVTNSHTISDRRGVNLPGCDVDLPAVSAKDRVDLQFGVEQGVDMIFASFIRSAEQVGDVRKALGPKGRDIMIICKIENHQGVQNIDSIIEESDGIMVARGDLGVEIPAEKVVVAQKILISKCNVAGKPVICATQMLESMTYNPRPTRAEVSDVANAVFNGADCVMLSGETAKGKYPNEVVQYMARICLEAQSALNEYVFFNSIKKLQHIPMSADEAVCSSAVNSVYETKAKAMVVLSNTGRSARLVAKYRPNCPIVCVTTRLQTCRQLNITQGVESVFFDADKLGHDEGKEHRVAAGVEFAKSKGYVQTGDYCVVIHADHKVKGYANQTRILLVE
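Pyruvate kinase activity monitored as ATP production (luciferase luminescence). Conditions: 0.1 nM enzyme, 0.5 mM PEP, 0.1 mM ADP, 1 h, RT; normalized against uninhibited and no-enzyme wells.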
Cycloheximide cs: Cycloheximide Counterscreen for Small Molecule Inhibitors of Shiga Toxin; 12% of 300,000 active; max response, %; cell reporter, cycloheximide protein synthesis inhibition counterscreen; in the data active = max response mostly above about 13%, no sharp cut-off; inactive = mostly below about 14%; also: read at 38.3 µM for the half of the compounds with a filed dose
Hits are given with their value; i = inactive; ? = inconclusive; nt = no result given; [ ] = another dose, or the depositor's remark. The full list was thinned out, with hits kept by preference. Unless noted, calls follow the shape of the dose curve; as a rule, active = well fitted curve in the direction sought with a large enough effect; inconclusive = small, poorly fitted or top-dose-only effect, or another doubt; inactive = no such curve, though single readings can be large; an effect the other way counts as inactive or inconclusive.

SMILES	Tb PYK inh	FBPA Giardia inh	RE007 growth inh	Shiga toxin inh	LmPK inhibitor	Cycloheximide cs
O=C(NCC(=O)N1CCCCCC1)c1ccc(Br)cc1	i	i	i	47	i	34
O=C(O)CCN1C(=O)/C(=C/c2ccc(-c3nc4ccccc4s3)o2)SC1=S	i	i	i	i	i	i
C=CCc1ccccc1OCC(O)CN1CCN(c2ccccc2)CC1 (centres undefined)	i	nt	nt	nt	nt	nt
O=C(CCS(=O)(=O)c1ccccc1)N1CCN(c2ccc(F)cc2)CC1	i	nt	i	71	i	52
O=C(Cn1ncc(N2CCCC2)c(Cl)c1=O)c1ccc(Cl)cc1	i	i	i	90	i	38
COc1ccc(N2C3=[N+](CC2(C)O)c2ccccc2CC3)cc1 (centres undefined)	i	i	i	i	i	22
Cn1c(C(=O)N2CCC(C(=O)NCc3ccccc3)CC2)cc2sccc21	i	nt	i	i	i	i
COc1ccc(CCNC(=O)Cc2cc(OCc3ccccc3)c(OC)cc2[N+](=O)[O-])cc1OC	i	i	i	i	i	i
CCc1ccc(CNc2ccc3c(c2)ncn3C)cc1	i	i	i	72.7	i	24.7
O=C(c1cc2cc(Cl)ccc2o1)N1CCCC1	i	i	i	88.7	i	48.5
COc1ccc(/C=N/NC(=O)c2cnccn2)c(OC)c1OC	i	i	i	i	i	i
CC(=O)OC1CCC2(C)C(=CCC3C2CCC2(C)C(C(C)=O)CCC32)C1 (centres undefined)	i	nt	nt	nt	nt	nt
O=C(Nc1ccon1)Nc1ccc(Cl)cc1Cl	i	i	i	41.7	i	24.5
O=C(c1ccc2nc(-c3ccccc3)c(-c3ccccc3)nc2c1)N1CCCCC1	i	i	i	i	i	i
O=C(COC(=O)C12CC3CC(CC(Cl)(C3)C1)C2)NCc1ccco1	nt	nt	nt	i	nt	i
Cc1ccccc1C(=O)Nc1nnc(-c2ccco2)s1	i	i	i	69	i	38
CC(C)C(OC(=O)c1ccccc1)c1nccc2ccccc12 (centres undefined)	i	i	i	86	i	49
CN(CC(=O)Nc1ccccc1C(=O)Nc1ccccc1)C1CCCCC1	i	nt	i	nt	nt	nt
COc1cc2nc(N3CCN(C(=O)[C@@H]4COc5ccccc5O4)CC3)nc(N)c2cc1OC	i	i	nt	nt	nt	nt
COc1ccc(-c2csc(NC(=O)CSc3nc(C)cs3)n2)cc1	i	nt	i	nt	nt	nt
CCN(CC)c1ccc(/C=C/c2nc3ccccc3s2)cc1	nt	i	nt	127	i	40
O=C1c2ccccc2C(=O)N1CCn1c(=O)oc2ccccc21	i	i	i	40.7	i	31.5
Cc1ccccc1Nc1nc(N)nc(CSc2nnc(-c3ccccc3)n2C)n1	i	i	i	i	i	18
O=C(NCc1ccccc1)c1cnc(N2CCCCC2)c2ccccc12	i	nt	nt	nt	nt	nt
COP(=O)(OC)C(Nc1ccc(C)cc1)c1ccc(Br)cc1 (centres undefined)	i	nt	i	nt	nt	nt
SMILES	Tb PYK inh	FBPA Giardia inh	RE007 growth inh	Shiga toxin inh	LmPK inhibitor	Cycloheximide cs
Cc1ccc(NC(=O)Nc2ccc(Cl)cn2)cc1	i	i	i	44	i	39
Cc1ccc(-c2cc(C(=O)N3CCCc4ccccc43)no2)cc1	i	i	i	98	i	31
Nc1cccnc1Oc1ccc(F)cc1	i	i	i	i	i	14
O=C(CCCCCN1C(=O)[C@@H]2Cc3ccccc3CN2C1=O)Nc1ccccc1Cl	i	i	i	i	i	29.6
Cc1c(-c2ccc(Br)cc2)nc2ccccn12	i	i	?	49.3	?	29.2
Oc1ccccc1-c1nc(/C=C/c2ccccc2Cl)nn1-c1ccccc1	i	nt	nt	nt	nt	nt
CCOc1cc(/C=N/NC(=O)CSc2nncn2C)ccc1OCc1ccccc1	i	i	i	i	i	i
Cc1nc(SCC(=O)Nc2ccccn2)n[nH]1	i	i	i	i	i	i
Cc1ccc(Cl)cc1N1CCN(C(c2ccc(F)cc2)c2nnc(-c3ccccc3)o2)CC1 (centres undefined)	i	nt	nt	nt	nt	nt
